High-throughput results (PubChem)
D1 PAM – potentiators of human D1 dopamine receptor. P21728. HEK293 TREx D1 cells, calcium flux, dopamine EC20 potentiation. potentiation, % at 10 µM. 360,000 tested, 0.036% active; in the data active = potentiation above about 30%; also: 0% is about no effect
Target sequence (P21728 whole entry, looked up): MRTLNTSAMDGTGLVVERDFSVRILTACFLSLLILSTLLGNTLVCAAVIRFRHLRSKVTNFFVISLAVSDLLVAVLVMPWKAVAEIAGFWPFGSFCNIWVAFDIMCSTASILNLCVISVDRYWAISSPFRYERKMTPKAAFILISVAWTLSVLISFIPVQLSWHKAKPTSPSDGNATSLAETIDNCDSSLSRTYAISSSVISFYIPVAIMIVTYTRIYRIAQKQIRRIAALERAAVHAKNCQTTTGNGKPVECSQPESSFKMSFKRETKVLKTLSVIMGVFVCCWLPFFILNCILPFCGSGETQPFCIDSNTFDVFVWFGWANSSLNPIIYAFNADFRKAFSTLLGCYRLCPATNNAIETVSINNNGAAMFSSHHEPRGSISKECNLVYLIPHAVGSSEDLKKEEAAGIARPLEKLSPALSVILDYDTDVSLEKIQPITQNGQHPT
TRHR enhancer – allosterically enhances the human TRH receptor; P34981; TRHR cells, fluo-8 calcium fluorescence, EC20 TRH enhancement; enhancement, % at 2 µM; 360,000 tested, 0.66% active; AID 493056; in the data active = enhancement above about 30%; also: 0% is about no effect
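Enhancer read-out: after compound pinning and an initial kinetic agonist-mode read, an EC20 of TRH (10 nM final) was injected and fluo-8 calcium signal (Ex 480/Em 530) followed at 1 s/cycle for 100 cycles in TRHR-expressing cells.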
D1 antag – antagonists of human D1 dopamine receptor. P21728. HEK293 TREx D1 cells, calcium flux, dopamine EC80; hits give low values. activity change, negative = inhibition, % at 10 µM. 360,000 tested, 3.2% active. AID 504652; in the data active = activity change below about -30%; also: % is scaled to controls: 0 for no effect and ±100 for the full control effect
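Allosteric or orthosteric antagonism assessed as attenuation of the calcium response to EC80 dopamine, added 180 s after compound, in induced HEK293 Trex D1 cells loaded with no-wash calcium dye.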
TRHR ag – activates the human TRH receptor | TRHR cells, calcium flux fluo-8, FDSS agonist mode | AID 493084 | 360,000 tested, 0.18% active | P34981 | activation, % at 2 µM; also: 0% is about no effect
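Steps: seed TRHR cells overnight; add fluo-8 no-wash Ca dye, RT 30 min–1.5 h; record 10 s baseline; pin-transfer compounds; monitor fluorescence 1 cycle/s for the agonist window. Calcium increases flag candidate agonists.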
D1 agonist – human D1 receptor agonism; activation, % at 2 µM; P21728; HEK293 T-REx D1 cells, calcium flux, agonist mode; 360,000 tested, 1% active; also: 0% is about no effect
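Tetracycline-induced HEK293 TREx D1 cells, force-coupled to calcium signalling, were dye-loaded with a no-wash calcium kit. Compound was pin-added after a 10 s baseline. Fluorescence was read kinetically at 1 cycle/s for 180 s, with calcium rises flagged as agonism.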
Starred values were filed as active, the others as inactive; . = not tested or not shown; ! = not confirmed by another sample. An excerpt weighted towards active compounds, which were near 4.6% of everything screened. Rule as the data show it, unless noted: active = activation above about 30%; inactive = the rest.

SMILES	D1 PAM	TRHR enhancer	D1 antag	TRHR ag	D1 agonist
COC(=O)c1ccccc1S(=O)(=O)N1CCC(C(=O)OCc2cccc(OC)c2OC)CC1	-1	4	-39*	1	44*
Cc1cc(N2CCCCC2)nc(N)n1	-1	-5	5	42*	19
O=C(Nc1ccc(Br)cc1)c1ccc(N2C(=O)C3CCCCC3C2=O)cc1 (stereo unspecified)	-6	3	-37*	1	4
Cc1ccc(C(=O)C(C)OC(=O)CNC(=O)c2ccc(Br)o2)cc1 (stereo unspecified)	-6	-4	14	-2	-2
CCCCOc1ccc(C(=O)Nc2cccc(C)n2)cc1	-4	-4	-8	-1	6
CCOc1ccc(C(=O)Cn2c(=O)n3nc(CCn4nc(C)cc4C)nc3c3cc(OC)c(OC)cc32)cc1	1	13	-13	0	-1
Nc1nonc1C(=O)NCCNCc1c(OCc2ccccc2F)ccc2ccccc12	-9	1	-45*	0	11
CCOc1ccc(NS(=O)(=O)c2ccc3[nH]c4c(c3c2)CCCC4)cc1	1	6	-52*	0	0
Cc1c(C(=O)N2CCCC2)oc2c1-c1nn(CC(=O)NCc3ccccc3F)cc1CC2	-4	2	4	-1	0
CCCCn1c(N)c(N(Cc2ccccc2OC)C(=O)c2c(CC)noc2C)c(=O)[nH]c1=O	5	-1	-44*	0	1
Cc1ccc(N2/C(=N/c3nc(C)cc(C)n3)NC(=O)CC2C(=O)O)cc1 (stereo unspecified)	2	-6	-4	1	2
CCn1c(N2CCN(CC(=O)c3ccc(OC)cc3)CC2)nc2ccccc21	-3	2	-50*	0	-1
COc1ccc(S(=O)(=O)N2c3ccccc3OCC2C)cc1 (stereo unspecified)	2	-2	12	0	-1
C=CCOC(=O)C(=O)/C=C/c1c(C)n(C)n(-c2ccccc2)c1=O	1	-3	-40*	0	-4
O=C(COC(=O)C1COc2ccccc2O1)Nc1cccc(F)c1 (stereo unspecified)	-2	-2	-8	-1	2
COc1ccc(/C=N/NC(=O)c2ccccc2O)cc1CN1CCOCC1	-14	2	-33*	0	1
Cc1cccc(C)c1NC(=O)/C(C#N)=C/c1ccsc1	5	-2	-35*	0	3
CC(=O)c1cccc(NC(=O)Nc2nc(C)cc(C)n2)c1	-5	33*	6	-1	1
Cc1ccc(C(=O)Nc2cccc(O)c2)cc1S(=O)(=O)N1CCCCCC1	-3	-7	-33*!	0	1
Fc1ccc(COc2ccc3ccccc3c2CNc2nn[nH]n2)cc1	9	3	6	0	3
Cc1cc2c(s1)c1cnn(Cc3c(F)ccc(C)c3F)c(=O)c1n2C	12	4	-24	0	0
Cc1n[nH]c(C)c1S(=O)(=O)N1CCCC(C(=O)Nc2ccc(Cl)cc2)C1 (stereo unspecified)	2	-4	4	0	2
COc1cc(Cl)c(C)cc1NC(=O)Cn1c(C)c2cnn(-c3ccccc3)c(=O)c2c1C	-1	1	3	0	1
CC(C)CN(C(=O)C1CCCO1)c1c(N)n(CC(C)C)c(=O)[nH]c1=O (stereo unspecified)	-5	12	-5	0	5
Cc1cccc(COC(=O)Nc2ccc(NC(=O)c3ccccc3Cl)cc2)c1	-8	7	-56*	0	9
SMILES	D1 PAM	TRHR enhancer	D1 antag	TRHR ag	D1 agonist
O=S1(=O)CC/C(=N/Nc2ccccn2)c2cc(F)ccc21	-1	-4	0	0	0
Cc1cc(/C=C(\C#N)C(N)=O)c(C)n1-c1ccc(N2CCOCC2)c([N+](=O)[O-])c1	-10	5	-32*	0	12
CS(=O)(=O)c1cccc(C(=O)NCc2ccccc2)c1	8	-3	8	-1	1
Cc1cc(Br)ccc1SCC(=O)OCC(=O)N1CCN(C(=O)c2ccco2)CC1	-4	-2	-1	0	34*
CCN(CC)c1ccc2cc(C(N)=O)c(=O)oc2c1	2	4	1	0	32*
COc1ccc2cc3cc(C(=O)Nc4ccccc4N4CCN(C)CC4)oc3nc2c1	-10	-4	-41*	0	3
CCOc1ccc(Oc2ccccc2NS(=O)(=O)c2ccc(CCC(=O)O)cc2)cc1	2	1	1	0	-1
